# According to PubChem BioAssay:
# Active and inactive are the calls of the source. Unless noted, how the calls were made is not given here.
# Legend:
# [1] = resazurin metabolic signal in HepG2 cells – cell-based, resazurin fluorescence, 24 h, PK04 Diversity Set, profiling panel (AID 1172); conditions: HepG2 viability, higher = more signal
# [2] = budding yeast growth changes without added modifier – OD600, strain BY4716, 24 h, basal condition, primary screen (AID 1173); conditions: S. cerevisiae BY4716 growth, OD600, 24 h; higher = more signal, called active from +8 up or from −8 down
# [3] = viability profiling in MM1S myeloma cells – cell-based, resazurin fluorescence, basal, 24 h, PK04 Diversity Set, profiling panel (AID 1174); conditions: higher = more signal, called active from +8 up or from −8 down;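 further: MM1S multiple myeloma cell line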
# [4] = biological target: Dihydroorotate dehydrogenase (quinone), mitochondrial (Plasmodium falciparum (isolate 3D7)) (UniProt Q08210); test: inhibition of P. falciparum DHODH – biochemical, C-terminal His tag, absorbance 600 nm, primary screen (AID 1175); conditions: PfDHODH enzyme, DCIP absorbance 600 nm; higher = more signal, called active from +8 up or from −8 down;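 further: recombinant parasite enzyme with a five histidine tag at its C terminus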
# Dihydroorotate dehydrogenase (quinone), mitochondrial (Plasmodium falciparum (isolate 3D7)), sequence (Q08210 whole entry, looked up): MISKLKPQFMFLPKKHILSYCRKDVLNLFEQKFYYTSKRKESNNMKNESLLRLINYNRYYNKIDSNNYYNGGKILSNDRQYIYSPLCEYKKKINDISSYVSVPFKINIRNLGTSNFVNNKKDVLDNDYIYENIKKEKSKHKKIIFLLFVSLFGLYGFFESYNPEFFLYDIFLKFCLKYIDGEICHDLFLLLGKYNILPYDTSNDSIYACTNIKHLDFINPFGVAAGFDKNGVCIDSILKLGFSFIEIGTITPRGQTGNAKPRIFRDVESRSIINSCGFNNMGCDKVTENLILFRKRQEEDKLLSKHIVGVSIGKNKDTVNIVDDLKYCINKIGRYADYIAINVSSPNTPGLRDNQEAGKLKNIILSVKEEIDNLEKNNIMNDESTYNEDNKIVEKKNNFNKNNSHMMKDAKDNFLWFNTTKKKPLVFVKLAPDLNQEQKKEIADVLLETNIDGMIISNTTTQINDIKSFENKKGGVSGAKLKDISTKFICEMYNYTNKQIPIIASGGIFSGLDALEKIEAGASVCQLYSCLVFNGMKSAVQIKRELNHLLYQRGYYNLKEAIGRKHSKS
# [5] = inhibition of PAO1 biofilm formation – strain PAO1, LB-PBS medium, absorbance 600 nm, primary screen (AID 1176); conditions: P. aeruginosa PAO1 growth/biofilm, A600, 12 h; higher = more signal
# [6] = growth modulation of vineyard yeast isolate – strain RM11-1a, OD600, basal, 24 h, primary screen (AID 1177);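 further: cultures grown under basal conditions with no added stressor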; conditions: S. cerevisiae RM11-1a growth, OD600, 24 h; higher = more signal, called active from +8 up or from −8 down
# [7] = growth of efflux-deficient E. coli DRC39 – strain DRC39, OD650, 24 h, E. coli filamentation inducers, primary screen (AID 1178);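 further: growth measured as culture turbidity by optical density at 650 nm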; conditions: E. coli DRC39 acrAB, higher = more signal, called active from +8 up or from −8 down
# [8] = growth of efflux-deficient E. coli DRC39 – strain DRC39, OD650, 48 h, E. coli filamentation inducers, primary screen (AID 1179);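 further: screen aims at cell division blockers that make cells filament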; conditions: E. coli DRC39 delta-acrAB growth, higher = more signal, called active from +8 up or from −8 down
# [9] = viability profiling in RPMI8226 myeloma cells – cell-based, resazurin fluorescence, basal, 24 h, PK04 Diversity Set, profiling panel (AID 1180); conditions: higher = more signal;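 further: RPMI8826 multiple myeloma cell line at 5000 cells per well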
# [10] = biological target: E3 ubiquitin-protein ligase XIAP (Homo sapiens) (UniProt P98170); test: small molecules binding XIAP protein – biophysical, small-molecule microarray, fluorescence 635 nm, primary screen (AID 1181); conditions: higher = more signal;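 further: score merges 667 nm emission and signal to noise over triplicate slides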
# E3 ubiquitin-protein ligase XIAP (Homo sapiens), sequence (P98170 whole entry, looked up, the tested form may be a part): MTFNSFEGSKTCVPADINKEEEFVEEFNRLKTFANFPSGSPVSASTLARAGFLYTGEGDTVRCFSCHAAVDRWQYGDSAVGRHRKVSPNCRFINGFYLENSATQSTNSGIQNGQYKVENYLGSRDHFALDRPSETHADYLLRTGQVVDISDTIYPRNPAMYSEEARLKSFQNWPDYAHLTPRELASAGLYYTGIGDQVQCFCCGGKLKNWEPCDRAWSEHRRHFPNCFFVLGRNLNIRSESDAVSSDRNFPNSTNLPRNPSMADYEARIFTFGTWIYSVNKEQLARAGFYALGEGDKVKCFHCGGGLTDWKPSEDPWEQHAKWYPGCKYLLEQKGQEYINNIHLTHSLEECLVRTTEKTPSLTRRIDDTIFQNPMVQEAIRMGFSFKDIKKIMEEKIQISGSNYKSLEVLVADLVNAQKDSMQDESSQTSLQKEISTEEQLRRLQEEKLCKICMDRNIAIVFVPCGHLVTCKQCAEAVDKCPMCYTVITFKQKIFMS
# [11] = tested on: XIP peptide (Xip251-270) binding; test: XIP fragment 251-270 binding compounds – biochemical, small-molecule microarray, fluorescence 635/667 nm, 0.1 µg/mL protein, primary screen (AID 1182); conditions: fluorescent protein binding, 635 nm, higher = more signal, called active from +8 up or from −8 down
# XIP peptide (Xip251-270) = test: compounds binding XIP fragment 251-270 – biochemical, small-molecule microarray, fluorescence 635/667 nm, 0.5 µg/mL protein, primary screen (AID 1183); conditions: fluorescence 635 nm, higher = more signal
# [12] = blood-stage malaria parasite viability loss – strain 3D7, DAPI fluorescence, 100 nL, primary screen (AID 1184);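 further: parasites grown inside human red blood cells in medium with human serum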; conditions: P. falciparum 3D7 growth, 3 d, higher = more signal
# [13] = biological target: Homeobox protein Hox-A13 (Mus musculus) (UniProt Q62424); test: disruptors of Hoxa13 oligonucleotide interaction – biochemical, fluorescence polarization, labeled oligonucleotide, primary screen (AID 1185); conditions: Hoxa13:DNA binding, 15 min, higher = more signal, called active from +8 up or from −8 down
# Homeobox protein Hox-A13 (Mus musculus), sequence (Q62424 whole entry, looked up): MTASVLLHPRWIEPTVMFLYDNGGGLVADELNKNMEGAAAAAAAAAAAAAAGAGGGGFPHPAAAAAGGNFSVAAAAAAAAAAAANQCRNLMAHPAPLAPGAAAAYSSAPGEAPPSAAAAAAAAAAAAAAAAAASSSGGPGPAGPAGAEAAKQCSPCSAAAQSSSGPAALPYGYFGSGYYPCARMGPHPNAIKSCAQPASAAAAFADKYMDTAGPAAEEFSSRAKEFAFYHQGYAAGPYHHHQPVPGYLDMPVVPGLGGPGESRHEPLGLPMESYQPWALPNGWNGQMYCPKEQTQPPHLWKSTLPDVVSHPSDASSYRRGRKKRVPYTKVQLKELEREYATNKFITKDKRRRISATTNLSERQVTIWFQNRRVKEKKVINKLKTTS
# [14] = blockers of DNA damage checkpoint Chk1 activation – imaging, HeLa, hydroxyurea, phospho-Chk1 antibody, percent positive cells, primary screen (AID 1186); conditions: hydroxyurea-induced phospho-Chk1 immunofluorescence imaging, higher = more signal
# [15] = blockers of DNA damage checkpoint Chk1 activation – imaging, HeLa, hydroxyurea, phospho-Chk1 nuclear intensity, primary screen (AID 1187); conditions: hydroxyurea-induced phospho-Chk1 immunofluorescence imaging, higher = more signal
SMILES,z-score [1],z-score [2],z-score [3],composite z-score [4],z-score [5],z-score [6],z-score [7],z-score [8],z-score [9],composite z-score [10],composite z-score [11],composite z-score (XIP peptide (Xip251-270)),z-score [12],z-score [13],z-score [14],z-score [15]
COCCCNC(=O)[C@@]1(Cc2ccccc2N=[N+]=[N-])N=C(c2ccc(OCCCO)cc2)O[C@H]1c1ccccc1,-0.0132,-0.632 (inactive),-0.681 (inactive),0.328 (inactive),0.441 (inactive),-0.115 (inactive),0.987 (inactive),-0.325 (inactive),-0.647,0.234,0.226 (inactive),0.818,-2.49,-5.46 (inactive),0.0251 (inactive),0.285 (inactive)
O=C(NCc1ccccc1)[C@@H]1c2ccccc2C(=O)N(Cc2ccccc2C(F)(F)F)[C@H]1c1ccc(CO)cc1,-0.431,0.036 (inactive),-0.433 (inactive),0.154 (inactive),1.19 (inactive),0.0858 (inactive),0.232 (inactive),0.56 (inactive),-0.137,-0.107,0.55 (inactive),0.545,0.0452,-3.17 (inactive),-0.496 (inactive),-0.841 (inactive)
NCCCCCCNC(=O)[C@@H]1C[C@@H]2C(=O)N[C@@H](CCCCN)C(=O)N2[C@@H]1c1cccc(OCCO)c1,1.1,0.0813 (inactive),0.193 (inactive),0.169 (inactive),-0.931 (inactive),0.58 (inactive),0.398 (inactive),0.756 (inactive),0.685,2.72,1.7 (inactive),0.832,0.139,-3.22 (inactive),-0.545 (inactive),-0.269 (inactive)
COCCCNC(=O)[C@@]1(Cc2ccccc2CN=[N+]=[N-])N=C(c2ccc(OCCCO)cc2)O[C@H]1c1ccccc1,0.636,0.41 (inactive),-0.88 (inactive),1.22 (inactive),-0.317 (inactive),1.92 (inactive),1.28 (inactive),0.242 (inactive),-1.75,-0.052,1.38 (inactive),0.789,-2.37,-6.47 (inactive),-0.371 (inactive),-0.349 (inactive)
CC(C)(C)OC(=O)CC[C@]1(C(=O)NCC(O)CO)N=C(c2ccc(OCCCO)cc2)O[C@H]1c1ccccc1 (stereo partly drawn),0.309,-1.84 (inactive),1.04 (inactive),-1.89 (inactive),0.882 (inactive),-0.87 (inactive),1.41 (inactive),0.419 (inactive),0.949,-0.0203,0.0294 (inactive),0.628,-1.74,-4.14 (inactive),-0.703 (inactive),-0.886 (inactive)
CC(=O)NCCCC[C@@H]1NC(=O)[C@@H]2C[C@H](C(=O)NCCCC[N+](C)(C)C)[C@H](c3ccc(O)cc3)N2C1=O,-0.294,-0.0108 (inactive),-1.23 (inactive),-30.7 (active),2.35 (inactive),0.55 (inactive),-0.0376 (inactive),-1.1 (inactive),-1.2,-0.168,2.41 (inactive),0.842,-0.859,0.749 (inactive),-0.508 (inactive),-0.589 (inactive)
C=C(/C(=C/C[C@H](OC(C)=O)c1cccc(OCCO)c1)c1cnc2ccccc2c1)C(C)C,-0.196,0.644 (inactive),-0.0992 (inactive),-5.52 (inactive),-0.0099 (inactive),1.51 (inactive),0.636 (inactive),0.363 (inactive),0.573,-0.0773,-0.328 (inactive),-0.179,-1.28,-4.29 (inactive),-0.192 (inactive),-0.139 (inactive)
CCCCC(=C=CC[C@@H](O)c1ccccc1OCCO)C[C@@H](O)COCc1ccccc1,-0.202,-0.984 (inactive),0.12 (inactive),-2.09 (inactive),0.0478 (inactive),-2.79 (inactive),0.666 (inactive),0.406 (inactive),0.267,0.0022,-0.175 (inactive),0.868,-1.67,-4.72 (inactive),0.193 (inactive),1.06 (inactive)
C=CCOC(=O)[C@H]1[C@@H]2C(=O)O[C@@H](c3ccccc3)[C@@H](c3ccccc3)N2[C@@H](c2ccc(OCCOC(=O)[C@@H]3C[C@@H]4C(=O)N[C@@H](CCCCN(C)C)C(=O)N4[C@@H]3c3ccc(O)cc3)cc2)[C@]12C(=O)Nc1ccccc12,-2.65,-1.48 (inactive),0.0862 (inactive),-1.52 (inactive),1.07 (inactive),0.0694 (inactive),-1.05 (inactive),-0.628 (inactive),0.313,-0.0172,2.41 (inactive),0.878,0.0953,4.03 (inactive),-0.768 (inactive),-0.475 (inactive)
COc1ccc(C#Cc2ccc3c(c2)[C@]2(C(=O)N3)[C@H](c3ccc(O)cc3)N3[C@H](c4ccccc4)[C@H](c4ccccc4)OC(=O)[C@H]3[C@@H]2C(=O)O)cc1,0.275,-1.16 (inactive),0.504 (inactive),-2.78 (inactive),1.15 (inactive),0.0708 (inactive),0.355 (inactive),-0.341 (inactive),0.801,0.126,-0.101 (inactive),0.83,-1.23,-5.22 (inactive),-0.368 (inactive),-0.664 (inactive)
CCCC[C@@H]1C[C@H]1[C@@H](NC(=O)c1ccccc1)c1ccc(C(F)(F)F)cc1,1.09,0.628 (inactive),0.142 (inactive),0.573 (inactive),0.479 (inactive),0.176 (inactive),0.1 (inactive),0.155 (inactive),0.329,-0.369,2.28 (inactive),-1.51,0.011,0.0892 (inactive),-0.27 (inactive),-0.226 (inactive)
O=C1OCC=C[C@H]2OC34C=CCN(c5ccc(Cl)cc5)C(=O)[C@H]3N(CCO)C(=O)[C@@H]4[C@@H]12 (stereo partly drawn),-0.222,0.52 (inactive),0.296 (inactive),0.198 (inactive),-0.401 (inactive),0.568 (inactive),0.973 (inactive),1 (inactive),0.825,-0.22,-0.0292 (inactive),-0.457,1.05,-2.74 (inactive),-0.435 (inactive),-0.457 (inactive)
O=C1O[C@H](c2ccccc2)[C@H](c2ccccc2)N2[C@H]1[C@@H](C(=O)NC[C@H](O)c1ccccc1)[C@]1(C(=O)Nc3ccc(C#CCCO)cc31)[C@H]2c1ccc(OCCO)cc1,-0.468,1.62 (inactive),-0.0793 (inactive),-1.33 (inactive),2.31 (inactive),3.46 (inactive),0.541 (inactive),0.721 (inactive),-0.821,0.283,1.14 (inactive),0.829,-0.685,-3.46 (inactive),-0.434 (inactive),-0.821 (inactive)
COC(=O)c1c(CC[C@@H](CO)NC(=O)N2CCC[C@H]2Cn2cc(Cc3ccccc3)nn2)oc(C(C)=O)c1C(=O)OC,0.448,-1.36 (inactive),-0.362 (inactive),-0.378 (inactive),-1.27 (inactive),-0.245 (inactive),0.745 (inactive),0.312 (inactive),-0.394,0,2.25 (inactive),0.889,-0.547,-3.88 (inactive),-0.358 (inactive),-0.522 (inactive)
C=CCOC(=O)[C@H]1[C@@H]2C(=O)O[C@@H](c3ccccc3)[C@@H](c3ccccc3)N2[C@@H](c2ccc(OCCOC(=O)[C@H]3C[C@H]4C(=O)N[C@@H](CC(C)C)C(=O)N4[C@H]3c3cccc(OCCO)c3)cc2)[C@]12C(=O)Nc1ccc(I)cc12,-0.054,1.9 (inactive),-0.414 (inactive),0.124 (inactive),2.9 (inactive),0.447 (inactive),-0.0744 (inactive),-0.62 (inactive),-0.385,-0.0174,0.124 (inactive),0.694,-1.79,0.344 (inactive),-0.592 (inactive),-1.19 (inactive)
O=C1C[C@@](C(=O)NCCN2CCOCC2)(c2ccc([N+](=O)[O-])cc2)[C@@H](c2ccc(CO)cc2I)N1C1CCCCC1,0.95,-2.72 (inactive),1.11 (inactive),0.362 (inactive),-0.261 (inactive),-1.19 (inactive),0.497 (inactive),0.356 (inactive),0.891,0.0223,-0.026 (inactive),0.588,-1.37,-5.37 (inactive),0.0213 (inactive),0.245 (inactive)
COc1ccc([Si](C)(C)[C@H]2[C@H](CCn3cc([C@H](O)c4ccccc4)nn3)O[C@@]3(C(=O)N(Cc4ccc(N5C(=O)c6cccc7cccc5c67)cc4)c4ccccc43)[C@@H]2C)cc1,-0.0876,0.0957 (inactive),-1.96 (inactive),0.468 (inactive),1.03 (inactive),1.26 (inactive),1.57 (inactive),1.45 (inactive),-0.761,-0.031,0.784 (inactive),0.199,-1.59,-0.717 (inactive),-0.283 (inactive),-0.162 (inactive)
CC(C)N1C(=O)c2ccccc2[C@@H](C(=O)NC2CC2)[C@@H]1c1ccc(CO)cc1,-0.146,0.164 (inactive),0.224 (inactive),-0.54 (inactive),0.277 (inactive),-0.716 (inactive),0.0426 (inactive),-0.452 (inactive),0.417,0.163,0.11 (inactive),0.461,0.314,-2.99 (inactive),-0.0392 (inactive),-0.0337 (inactive)
